Targets with a hit are over-represented here; the source holds about 7,900 in all. About 0.6% of all pairs of compound and target were hits.
Columns and labels:
Assay in all cases: log2 fold change, soluble protein after heating vs DMSO (PISA); higher = thermal stabilisation; K562 cells, 10 uM, 30 min; active = over 0.2 and 3.5 SD of the protein, either way, in both replicates (recomputed)
erlotinib = compound: C#Cc1cccc(Nc2ncnc3cc(OCCOC)c(OCCOC)cc23)c1 [erlotinib]
Summary of the method: (§1)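 Soluble protein was quantified by TMTpro 16plex LC-MS/MS after channel sums were equalised. It was obtained as the supernatant after 21,000xg for 90 min from pooled aliquots of K562 cells (2×10^6 cells/mL, 10 μM compound, 30 min) heated for 3 min across 48°C-58°C and extracted in PBS with 0.5% NP-40 at 4°C. Thermal stability values are relative to control samples and come from duplicates. They are given as log2 fold changes.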

[1] = compound: C1=CC(=C(C=C1Cl)C2=NC3=NC=CN=C3C(=N2)NC4=CC=NC=C4)F
Summary of the method: as §1

[2] = compound: C1=CC(=CC=C1C2=NC3=C(N2)C=C(C=C3)C(=O)N)OC4=CC=C(C=C4)Cl
Summary of the method: as §1

[3] = compound: C1=CC2=NC=CN=C2C=C1/C=C/3\C(=O)NC(=O)S3
Summary of the method: as §1

[4] = compound: C1=CC=C(C=C1)C2=NC(=C(N2)C3=CC=NC=C3)C4=CC(=C(C=C4)Cl)O
Summary of the method: as §1

[5] = compound: C1CCN(C1)C(=O)NC2=CC=CC(=C2)NC3=NC=C(C(=N3)NCCC4=CN=CN4)Br
Summary of the method: as §1

[6] = compound: C1CN(CCC1(CC2=CC=C(C=C2)Cl)N)C3=NC=NC4=C3C=CN4
Summary of the method: as §1

[7] = compound: C/C(=N\NC(=O)C1=CC(=CC=C1)S(=O)(=O)N2CCOCC2)/C3=C(C=CC(=C3)Cl)O
Summary of the method: as §1

[8] = compound: C1=CC2=C(C=CC(=C2)/C=C\3/C(=O)NC(=NCC4=CC=CS4)S3)N=C1
Summary of the method: as §1

[9] = compound: C1=CC=C2C(=C1)C3=NNC4=CC=CC(=C43)C2=O
Summary of the method: as §1

Measured: log2 fold change

SDCBP isoform 2 (UniProt O00560)
Chain of UniProt O00560 (O00560 whole entry, looked up): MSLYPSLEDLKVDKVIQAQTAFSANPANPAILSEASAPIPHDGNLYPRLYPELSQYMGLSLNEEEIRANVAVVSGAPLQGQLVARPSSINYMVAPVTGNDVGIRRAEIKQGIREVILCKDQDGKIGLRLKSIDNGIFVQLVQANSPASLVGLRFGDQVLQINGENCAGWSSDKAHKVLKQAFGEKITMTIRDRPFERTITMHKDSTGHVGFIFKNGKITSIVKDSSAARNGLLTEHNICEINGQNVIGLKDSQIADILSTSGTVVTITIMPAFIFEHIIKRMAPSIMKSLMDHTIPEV
inactive: erlotinib 0.157 | [1] 0.007 | [2] 0.159 | [3] 0.009 | [4] -0.299 | [5] 0.249 | [6] 0.096

SCLT1 (UniProt Q96NL6)
inactive: [3] -0.002 | [5] -0.088 | [6] 0.051

RNF220 isoform 3 (UniProt Q5VTB9)
inactive: erlotinib -0.109 | [7] -0.021 | [2] 0.229 | [8] -0.05 | [9] -0.055

RBM26 isoform 3 (UniProt Q5T8P6)
Chain of UniProt Q5T8P6 (Q5T8P6 whole entry, looked up): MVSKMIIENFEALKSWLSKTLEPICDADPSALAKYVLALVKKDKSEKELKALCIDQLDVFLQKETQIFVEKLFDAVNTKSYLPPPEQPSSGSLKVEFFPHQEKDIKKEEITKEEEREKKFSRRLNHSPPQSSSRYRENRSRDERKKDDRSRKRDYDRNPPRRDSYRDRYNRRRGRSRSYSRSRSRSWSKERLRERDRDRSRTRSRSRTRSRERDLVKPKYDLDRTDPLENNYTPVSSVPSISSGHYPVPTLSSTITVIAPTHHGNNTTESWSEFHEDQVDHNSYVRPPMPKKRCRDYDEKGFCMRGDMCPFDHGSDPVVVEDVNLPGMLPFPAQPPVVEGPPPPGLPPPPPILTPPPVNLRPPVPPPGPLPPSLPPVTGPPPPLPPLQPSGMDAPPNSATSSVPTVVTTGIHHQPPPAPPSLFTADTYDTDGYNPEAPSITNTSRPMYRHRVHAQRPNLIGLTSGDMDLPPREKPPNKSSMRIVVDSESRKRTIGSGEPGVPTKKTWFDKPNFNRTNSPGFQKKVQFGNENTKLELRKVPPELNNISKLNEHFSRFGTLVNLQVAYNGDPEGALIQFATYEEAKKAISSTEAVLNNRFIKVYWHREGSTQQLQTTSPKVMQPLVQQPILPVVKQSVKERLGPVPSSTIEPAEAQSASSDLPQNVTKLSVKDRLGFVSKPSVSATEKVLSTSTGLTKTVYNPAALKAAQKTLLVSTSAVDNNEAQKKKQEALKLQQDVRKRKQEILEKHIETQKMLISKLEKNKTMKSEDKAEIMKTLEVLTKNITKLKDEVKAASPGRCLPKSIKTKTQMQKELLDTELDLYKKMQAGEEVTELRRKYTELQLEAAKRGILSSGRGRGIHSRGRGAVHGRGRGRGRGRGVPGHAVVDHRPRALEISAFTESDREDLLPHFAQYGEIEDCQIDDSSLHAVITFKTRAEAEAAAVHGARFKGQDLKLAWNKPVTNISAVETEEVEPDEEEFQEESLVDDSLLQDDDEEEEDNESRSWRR
inactive: [7] 0.22 | [8] -0.079 | [9] -0.149

SEMG2 (UniProt Q02383)
active: [9] -0.562
inactive: [7] 1.75 | [1] 0.047 | [8] 0.237 | [3] -0.042 | [5] -0.071 | [6] 0.06

SH2D1B (UniProt O14796)
Chain of UniProt O14796 (O14796 whole entry, looked up): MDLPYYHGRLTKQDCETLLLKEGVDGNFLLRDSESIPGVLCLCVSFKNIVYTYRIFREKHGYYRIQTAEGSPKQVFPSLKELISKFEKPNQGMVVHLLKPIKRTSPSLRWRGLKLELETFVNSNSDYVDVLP
inactive: erlotinib -0.294 | [7] -0.059 | [1] -0.218 | [2] -0.098 | [8] 0.057 | [4] -0.228 | [9] -0.406 | [5] -0.036 | [6] 0.028

SAMD4B (UniProt Q5PRF9)
inactive: erlotinib -0.117 | [1] -0.17 | [2] -0.13 | [3] 0.124 | [4] -0.135 | [5] 0.037 | [6] 0.045

RNF41 (UniProt Q9H4P4)
Chain of UniProt Q9H4P4 (Q9H4P4 whole entry, looked up): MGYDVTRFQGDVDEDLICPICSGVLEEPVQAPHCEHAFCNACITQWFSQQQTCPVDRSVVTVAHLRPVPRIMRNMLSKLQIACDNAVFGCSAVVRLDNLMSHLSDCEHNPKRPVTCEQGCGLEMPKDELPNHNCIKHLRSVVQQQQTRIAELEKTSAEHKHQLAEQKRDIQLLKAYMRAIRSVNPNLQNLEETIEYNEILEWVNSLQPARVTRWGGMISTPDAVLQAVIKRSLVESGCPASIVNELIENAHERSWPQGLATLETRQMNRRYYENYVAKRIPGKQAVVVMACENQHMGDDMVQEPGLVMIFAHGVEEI
inactive: [7] 0.043 | [8] -0.074 | [3] -0.146 | [9] -0.002

RBMY1E (UniProt A6NEQ0)
Chain of UniProt A6NEQ0 (A6NEQ0 whole entry, looked up): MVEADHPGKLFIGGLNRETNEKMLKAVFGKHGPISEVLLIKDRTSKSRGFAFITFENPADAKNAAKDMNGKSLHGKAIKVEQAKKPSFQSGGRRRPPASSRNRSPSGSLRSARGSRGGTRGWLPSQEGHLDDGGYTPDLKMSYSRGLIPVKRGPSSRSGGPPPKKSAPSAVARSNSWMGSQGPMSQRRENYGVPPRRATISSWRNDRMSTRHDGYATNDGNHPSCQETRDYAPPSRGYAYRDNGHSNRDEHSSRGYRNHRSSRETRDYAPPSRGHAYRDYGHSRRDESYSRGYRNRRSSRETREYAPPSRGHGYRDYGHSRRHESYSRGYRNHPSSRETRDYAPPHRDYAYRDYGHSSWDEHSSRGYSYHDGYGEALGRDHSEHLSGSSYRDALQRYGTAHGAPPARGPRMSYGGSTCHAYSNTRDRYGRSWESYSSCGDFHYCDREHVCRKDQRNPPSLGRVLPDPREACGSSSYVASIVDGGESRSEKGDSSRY
inactive: erlotinib -0.238 | [2] 0.06 | [3] -0.003 | [4] -0.044 | [5] -0.072 | [6] -0.099

S100A10 (UniProt P60903)
Chain of UniProt P60903 (P60903 whole entry, looked up): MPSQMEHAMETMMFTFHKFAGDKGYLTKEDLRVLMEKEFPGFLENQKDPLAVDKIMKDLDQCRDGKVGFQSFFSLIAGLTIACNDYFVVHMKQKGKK
inactive: [7] 0.122 | [8] 0.194 | [3] 0.052 | [9] -0.096 | [5] -0.042 | [6] -0.013

SAP30 (UniProt O75446)
Chain of UniProt O75446 (O75446 whole entry, looked up): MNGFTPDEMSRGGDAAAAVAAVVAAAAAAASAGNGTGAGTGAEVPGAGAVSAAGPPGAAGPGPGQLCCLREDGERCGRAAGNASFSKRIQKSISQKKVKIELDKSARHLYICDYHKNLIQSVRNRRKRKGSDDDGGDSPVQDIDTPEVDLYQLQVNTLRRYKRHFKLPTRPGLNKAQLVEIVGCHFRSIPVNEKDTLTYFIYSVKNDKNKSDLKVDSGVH
inactive: erlotinib -0.04 | [7] 0.061 | [1] -0.069 | [2] -0.027 | [8] 0.018 | [9] -0.13

RMDN2 isoform 2 (UniProt Q96LZ7)
inactive: [4] 0.088

RPS3 (UniProt E9PJN9)
inactive: [4] 0.203 | [5] 0.021 | [6] -0.151

SLC12A5 (UniProt Q9H2X9)
inactive: erlotinib 0.036 | [7] 0.054 | [2] 0.034 | [8] 0.098 | [3] -0.021 | [9] -0.138 | [5] 0.038 | [6] 0.103
active: [1] -0.49

RPS6KA3 (UniProt P51812)
Chain of UniProt P51812 (P51812 whole entry, looked up): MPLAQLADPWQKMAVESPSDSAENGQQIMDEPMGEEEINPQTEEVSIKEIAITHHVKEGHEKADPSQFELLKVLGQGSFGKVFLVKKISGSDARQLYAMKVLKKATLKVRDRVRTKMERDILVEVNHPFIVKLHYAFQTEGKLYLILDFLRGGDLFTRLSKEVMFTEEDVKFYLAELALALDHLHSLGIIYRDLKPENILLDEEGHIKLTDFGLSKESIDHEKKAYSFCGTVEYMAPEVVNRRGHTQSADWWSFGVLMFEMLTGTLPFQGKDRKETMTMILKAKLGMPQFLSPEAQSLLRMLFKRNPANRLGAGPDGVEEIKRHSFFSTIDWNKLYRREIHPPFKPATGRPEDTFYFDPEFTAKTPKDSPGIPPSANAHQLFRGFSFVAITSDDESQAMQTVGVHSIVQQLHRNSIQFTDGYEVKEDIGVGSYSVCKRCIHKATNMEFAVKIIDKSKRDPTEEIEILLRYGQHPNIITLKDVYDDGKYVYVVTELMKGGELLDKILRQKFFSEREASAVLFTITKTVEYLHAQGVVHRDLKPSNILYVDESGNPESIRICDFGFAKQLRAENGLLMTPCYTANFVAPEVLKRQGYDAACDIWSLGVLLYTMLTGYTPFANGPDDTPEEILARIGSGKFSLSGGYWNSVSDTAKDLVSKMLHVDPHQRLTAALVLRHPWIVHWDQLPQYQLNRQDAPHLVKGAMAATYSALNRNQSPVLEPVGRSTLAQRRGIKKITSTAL
active: [9] -0.345
inactive: erlotinib -0.024 | [7] 0.08 | [1] 0.018 | [2] 0.072 | [3] 0.061 | [4] -0.043 | [5] -0.085 | [6] -0.017

RELA (UniProt Q04206)
Chain of UniProt Q04206 (Q04206 whole entry, looked up): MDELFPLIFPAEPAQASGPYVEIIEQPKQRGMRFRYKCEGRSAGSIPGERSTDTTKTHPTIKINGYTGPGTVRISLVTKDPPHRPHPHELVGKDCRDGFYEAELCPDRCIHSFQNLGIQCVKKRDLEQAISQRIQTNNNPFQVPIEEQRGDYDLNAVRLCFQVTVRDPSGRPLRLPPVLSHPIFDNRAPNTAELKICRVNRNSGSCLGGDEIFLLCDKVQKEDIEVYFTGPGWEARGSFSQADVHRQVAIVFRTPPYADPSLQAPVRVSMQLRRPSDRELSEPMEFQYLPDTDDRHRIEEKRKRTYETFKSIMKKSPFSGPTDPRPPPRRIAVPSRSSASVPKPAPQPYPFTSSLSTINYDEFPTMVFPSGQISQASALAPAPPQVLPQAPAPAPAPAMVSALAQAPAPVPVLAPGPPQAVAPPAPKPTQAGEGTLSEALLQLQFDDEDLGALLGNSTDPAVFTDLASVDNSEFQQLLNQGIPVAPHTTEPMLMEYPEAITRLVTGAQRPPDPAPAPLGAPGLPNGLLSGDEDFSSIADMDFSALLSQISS
inactive: [7] 0.034 | [1] 0.003 | [2] -0.011 | [8] -0.007 | [3] 0.014 | [4] -0.002 | [9] 0.004 | [5] -0.022 | [6] 0.011

SAFB2 (UniProt K7EQU4)
inactive: [1] -0.172 | [3] -0.277

RAPGEF4 (UniProt Q8WZA2)
Chain of UniProt Q8WZA2 (Q8WZA2 whole entry, looked up): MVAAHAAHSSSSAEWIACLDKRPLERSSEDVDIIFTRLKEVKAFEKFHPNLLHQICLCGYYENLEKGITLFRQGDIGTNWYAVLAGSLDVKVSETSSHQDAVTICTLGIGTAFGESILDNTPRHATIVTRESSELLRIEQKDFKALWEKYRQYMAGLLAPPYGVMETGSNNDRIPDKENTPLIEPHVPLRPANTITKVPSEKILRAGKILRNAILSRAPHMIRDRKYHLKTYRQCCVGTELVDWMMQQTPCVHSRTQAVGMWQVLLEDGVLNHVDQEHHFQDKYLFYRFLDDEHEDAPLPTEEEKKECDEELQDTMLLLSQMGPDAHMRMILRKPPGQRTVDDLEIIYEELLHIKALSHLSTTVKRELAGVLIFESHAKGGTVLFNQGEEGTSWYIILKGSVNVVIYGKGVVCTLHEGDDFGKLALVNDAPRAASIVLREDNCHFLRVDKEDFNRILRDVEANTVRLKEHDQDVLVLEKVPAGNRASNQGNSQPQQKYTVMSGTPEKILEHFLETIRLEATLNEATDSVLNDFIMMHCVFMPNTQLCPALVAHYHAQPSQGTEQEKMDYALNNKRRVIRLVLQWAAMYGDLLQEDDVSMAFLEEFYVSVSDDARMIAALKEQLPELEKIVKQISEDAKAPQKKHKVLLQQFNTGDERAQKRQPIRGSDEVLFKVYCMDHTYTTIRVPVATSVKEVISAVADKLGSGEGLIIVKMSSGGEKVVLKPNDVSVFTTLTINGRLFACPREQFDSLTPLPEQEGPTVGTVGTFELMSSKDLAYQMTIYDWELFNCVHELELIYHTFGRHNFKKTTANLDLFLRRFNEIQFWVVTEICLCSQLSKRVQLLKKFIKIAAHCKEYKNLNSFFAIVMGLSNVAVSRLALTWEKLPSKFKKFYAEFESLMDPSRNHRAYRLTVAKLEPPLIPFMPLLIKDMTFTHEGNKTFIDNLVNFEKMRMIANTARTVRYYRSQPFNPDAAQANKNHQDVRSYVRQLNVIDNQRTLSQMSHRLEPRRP
active: [7] -0.636
inactive: erlotinib 0.271 | [1] 0.057 | [2] 0.053 | [8] 0.19 | [3] 0.029 | [9] -0.014 | [5] -0.038 | [6] 0.18
